Shown are actives, neighbours in structure and some others; about 21% of the full set was active somewhere.
IL-1B inflam inh – qHTS for Inhibitors of Inflammasome Signaling: IL-1-beta AlphaLISA Primary Screen | THP-1 LPS/ATP IL-1B secretion, AlphaLISA, 16 h; hits give low values | activity change, % at 57.5 µM | 360,000 compounds, 4.7% hits; in the data active = activity change below about -50%; inconclusive = mostly about -30% to -49%
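THP-1 cells pretreated 1 hr with compounds (up to 57.5 uM final), then stimulated with LPS (250 ng/mL final) plus ATP (1.25 mM final); secreted IL-1B measured by AlphaLISA after 16 hr, decreased signal indicating inhibition.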
ELG1 repair inh – qHTS screen for small molecules that inhibit ELG1-dependent DNA repair in human embryonic kidney (HEK293T) cells expressing luciferase-tagged ELG1 | AID 504467, 2011 | 330,000 compounds, 2.3% hits | Potency, µM (series often up to 46.1 µM), usual class: inhibitors | HEK293T ELG1-luciferase reporter, luminescence, 16 h; DNA damage induced by 5-fluorouridine; note: nearly all actives have a fitted effect of over 55% in size
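Step one: seed 2,000 cells per well. Step two: pin-transfer compound or DMSO alongside 5-fluorouridine. Step three: incubate 16 hr, 37 °C, 5% CO2. Step four: add ONE-Glo, wait 30 min, read luminescence.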
RORgamma inh – qHTS for inhibitors of ROR gamma transcriptional activity. Nuclear receptor ROR-gamma (Mus musculus), P51450. Drosophila S2 Gal4-RORgamma UAS-luciferase reporter, 20 h. Potency, µM (highest dose often 53.6 µM), hits mostly inhibitors. 310,000 compounds, 5.4% hits; note: nearly all actives have a fitted effect of over 60% in size
Target sequence (P51450 whole entry, looked up, the tested form may be a part): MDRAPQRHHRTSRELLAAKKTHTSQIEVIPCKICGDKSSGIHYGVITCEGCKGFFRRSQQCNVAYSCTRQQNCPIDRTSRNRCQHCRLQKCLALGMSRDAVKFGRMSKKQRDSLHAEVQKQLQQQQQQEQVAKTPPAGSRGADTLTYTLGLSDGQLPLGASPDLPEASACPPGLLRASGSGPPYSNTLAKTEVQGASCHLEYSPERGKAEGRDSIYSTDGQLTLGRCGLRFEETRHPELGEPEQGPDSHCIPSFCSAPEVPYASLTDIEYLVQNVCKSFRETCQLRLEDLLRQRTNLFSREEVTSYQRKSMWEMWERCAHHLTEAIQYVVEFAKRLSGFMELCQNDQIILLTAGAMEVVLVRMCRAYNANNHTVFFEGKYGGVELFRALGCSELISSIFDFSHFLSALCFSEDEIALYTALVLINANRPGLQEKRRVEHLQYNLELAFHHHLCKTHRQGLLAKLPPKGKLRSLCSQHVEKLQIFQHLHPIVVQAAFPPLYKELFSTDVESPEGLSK
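Luminescence from a UAS-regulated Photinus luciferase reporter in stably transfected Drosophila Schneider cells is measured; decreased signal marks ROR gamma inhibition. Fusion expression is induced by 700 uM copper sulfate for 20 hr.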
TDP1 cell CPT – qHTS for Inhibitors of human tyrosyl-DNA phosphodiesterase 1 (TDP1): qHTS in cells in presence of CPT; chicken DT40 Tdp1-/-;hTDP1 cells + 20 nM CPT, ATP luminescence, 48 h; Potency, µM (doses to about 46.2 µM), most hits filed as inhibitors; 420,000 compounds, 12% hits; AID 686979, 2013; note: nearly all actives have a fitted effect of over 55% in size
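Chicken DT40 Tdp1-/- cells complemented with human TDP1, 400 cells/well, exposed to compounds plus 20 nM camptothecin for at least 48 h at 37 C; viability read as ATP content by CellTiter-Glo luminescence.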
TDP1 cell noCPT – qHTS for Inhibitors of human tyrosyl-DNA phosphodiesterase 1 (TDP1): qHTS in cells in absence of CPT. DT40 Tdp1-/- hTDP1 cells, no CPT, ATP luminescence, 48 h. Potency, µM (highest dose often 46.2 µM), usual class: inhibitors. 420,000 compounds, 15% hits; note: nearly all actives have a fitted effect of over 55% in size
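Luminescent ATP content (CellTiter-Glo) served as the growth readout. Knockout chicken DT40 cells expressing human TDP1 were exposed to compounds without camptothecin for a minimum 48 hr at 37 °C.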
VP16 counter – VP16 counterscreen qHTS for inhibitors of ROR gamma transcriptional activity. Drosophila S2 Gal4-VP16 UAS-luciferase, luminescence, 20 h. Potency, µM (highest dose often 53.6 µM), actives largely listed as inhibitors. 310,000 compounds, 3.5% hits. AID 2546, 2010;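 note: Gal4-VP16 expression switched on by copper sulfate through the metallothionein promoter; nearly all actives have a fitted effect of over 50% in size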
Each line names hits and unclear results; the compound was inactive in the other large screens. Unless noted, calls come from the whole dose curve; as a rule, active = well fitted curve in the direction sought with a large enough effect; inconclusive = small, poorly fitted or top-dose-only effect, or another doubt; inactive = no such curve, though single readings can be large; an effect the other way counts as inactive or inconclusive.

COc1cc(OC)cc(C(=O)NCC(=O)NCC(c2ccco2)N2CCCCC2)c1 (stereo not drawn)	none (no result: RORgamma inh, VP16 counter)
COc1ccc(N(C(=O)Cn2nnc3ccccc32)C2(C(=O)NC3CCCC3)CCCCC2)cc1	IL-1B inflam inh -58, TDP1 cell CPT inconclusive, TDP1 cell noCPT inconclusive
COc1ccc(CN(CCC(c2ccc3c(c2)OCO3)c2ccccc2OC)C(C)=O)cc1 (stereo not drawn)	TDP1 cell CPT inconclusive, TDP1 cell noCPT 20.6µM (no result: IL-1B inflam inh, ELG1 repair inh, RORgamma inh, VP16 counter)
CC(=O)N1c2ccc(S(=O)(=O)NCCC(=O)NC3CCC(C)CC3)cc2CC1C (stereo not drawn)	none
COc1ccc(OC2C=CC(c3ccccc3)OC2CO)c(C(C)=O)c1 (stereo not drawn)	none (no result: IL-1B inflam inh, ELG1 repair inh, TDP1 cell CPT, TDP1 cell noCPT)
COc1cccc(/C=N/Nc2nc(N3CCCC3)nc(N3CCCC3)n2)c1O	IL-1B inflam inh -100, ELG1 repair inh 15µM, RORgamma inh 10µM, TDP1 cell CPT inconclusive, TDP1 cell noCPT 21µM, VP16 counter inconclusive
Cc1nc(Cl)cc(N/N=C/c2ccc(O)cc2)n1	ELG1 repair inh inconclusive, RORgamma inh inconclusive, TDP1 cell noCPT inconclusive
CCN(/N=C/c1ccc(Cl)cc1)c1cc(=O)n(C)c(=O)[nH]1	ELG1 repair inh inconclusive
Cc1n[nH]c(=S)n1/N=C/c1ccc(OCc2ccc(Cl)cc2)cc1	ELG1 repair inh inconclusive, RORgamma inh 5.62µM, TDP1 cell CPT inconclusive, TDP1 cell noCPT inconclusive
O=C1C=C(c2c(O)ccc3ccccc23)c2ccccc2C1=O	IL-1B inflam inh -117, TDP1 cell CPT 1.2µM, TDP1 cell noCPT 1.2µM (no result: ELG1 repair inh, RORgamma inh, VP16 counter)
Cc1ccccc1-c1cccc(CN2CCN(C)C(CCO)C2)c1 (stereo not drawn)	IL-1B inflam inh -54
COc1ccc(OC)c(S(=O)(=O)Nc2c(C)n(C)n(-c3ccccc3)c2=O)c1	none
O=[N+]([O-])c1ccc(Sc2cccc3cccnc23)cc1	ELG1 repair inh inconclusive, TDP1 cell CPT inconclusive
COc1ccc(Cl)cc1N(C)C(=O)Cc1noc2ccc(C)cc12	TDP1 cell CPT 16µM, TDP1 cell noCPT 18µM (no result: IL-1B inflam inh, ELG1 repair inh, RORgamma inh, VP16 counter)
COc1ccc(NC(=O)C[C@H]2C(=O)N(Cc3ccccc3)C[C@@H]2Cc2ccccc2)cc1	IL-1B inflam inh inconclusive, TDP1 cell CPT 18µM, TDP1 cell noCPT inconclusive (no result: ELG1 repair inh, RORgamma inh, VP16 counter)
C[C@H](CO)N1C[C@H](C)[C@@H](CN(C)C(=O)Nc2ccccc2)Oc2ncc(-c3ccc(C#N)cc3)cc2C1=O	none (no result: ELG1 repair inh, RORgamma inh, VP16 counter)
COc1cc2c(cc1OC)C(COc1ccc3c(C)cc(=O)oc3c1)N(C(=O)c1ccc(C)c(C)c1)CC2 (stereo not drawn)	TDP1 cell CPT inconclusive, TDP1 cell noCPT 16µM (no result: IL-1B inflam inh, ELG1 repair inh, RORgamma inh, VP16 counter)
CCOC(=O)c1cnc2cc(-c3ccc(OCC)cc3)nn2c1-c1ccccc1	TDP1 cell CPT 15µM, TDP1 cell noCPT 8.2µM (no result: IL-1B inflam inh, ELG1 repair inh, RORgamma inh, VP16 counter)
COc1ccccc1N(Cc1ccccc1)S(=O)(=O)c1cccc(C(=O)Nc2cc(C)ccn2)c1	IL-1B inflam inh inconclusive, ELG1 repair inh inconclusive, RORgamma inh 6.3µM, TDP1 cell CPT inconclusive, TDP1 cell noCPT 26µM, VP16 counter 10µM
CC(NC(=O)Oc1cccc2ccccc12)c1ccccc1 (stereo not drawn)	TDP1 cell CPT inconclusive, TDP1 cell noCPT 26µM (no result: ELG1 repair inh, RORgamma inh, VP16 counter)
CCN1C[C@@H]2[C@@H]3C(=O)N(C)C(=O)[C@@H]3[C@](C)(C1=O)N2C(=O)c1ccc(Br)cc1	none (no result: ELG1 repair inh, RORgamma inh, VP16 counter)

Screens from PubChem.
